Source: PubChem BioAssay (several laboratories)
Most compounds without a hit are left out; they make up all but 32% or so of the library.
CYP2C19 inh = blocks human cytochrome P450 2C19; inhibition, % at 5 µM; CYP2C19 Supersomes, luciferin-H EGE luminescence, 30 min; 96,000 tested, 21% active; P33261;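 active = CYP2C19 inhibition above a set limit at 5 µM in the primary screen, cut at about 50% in these data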;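 note: plate controls were negative control wells for no effect and 2.5 mM tranylcypromine positive control for full effect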
CYP2C9 act = increases human cytochrome P450 2C9 activity; activation factor at 5 µM; P11712; 96,000 tested, 1.4% active; recombinant CYP2C9, luciferin-H conversion, luminescence; active compounds read high; factor 1 = untreated enzyme, 0 = blocked;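 active = activation factor of 2 or more for CYP2C9 at a 5 µM dose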;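 note: 0 = sulfaphenazole-blocked wells and 1 = vehicle-only wells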
Target sequence (P11712 whole entry, looked up): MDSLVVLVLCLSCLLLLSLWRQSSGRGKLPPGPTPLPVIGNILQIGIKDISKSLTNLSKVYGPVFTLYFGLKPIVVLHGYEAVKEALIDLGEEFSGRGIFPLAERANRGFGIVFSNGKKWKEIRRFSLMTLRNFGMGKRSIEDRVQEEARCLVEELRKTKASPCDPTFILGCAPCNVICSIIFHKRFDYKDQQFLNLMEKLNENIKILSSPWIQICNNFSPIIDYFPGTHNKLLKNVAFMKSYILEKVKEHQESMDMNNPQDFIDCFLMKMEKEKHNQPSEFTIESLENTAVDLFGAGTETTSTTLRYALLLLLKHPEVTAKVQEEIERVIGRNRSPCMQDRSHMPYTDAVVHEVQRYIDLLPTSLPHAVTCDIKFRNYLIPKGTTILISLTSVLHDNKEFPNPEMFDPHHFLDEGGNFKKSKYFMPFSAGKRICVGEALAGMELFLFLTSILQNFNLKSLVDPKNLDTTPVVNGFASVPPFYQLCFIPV
CYP2C9 inh = human CYP2C9 inhibition. P11712. CYP2C9 Supersomes, luciferin-H conversion, luminescence. inhibition, % at 5 µM. 96,000 tested, 20% active;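 active = blocking of liver enzyme CYP2C9 beyond about 50% at 5 µM, limit read from the data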
CYP2C19 activ = activators of human cytochrome P450 2C19; P33261; recombinant CYP2C19, luciferin-H EGE luminescence; active compounds read high; 0 = fully inhibited enzyme, 1 = untreated enzyme; activation factor at 5 µM; 96,000 tested, under 10 active; AID 1025;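 active = activation factor of at least 2 at 5 µM in the primary screen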;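 note: 0 = wells with 2.5 mM tranylcypromine and 1 = vehicle-only wells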
PostGolgi yeast = growth inhibition of a yeast mutant, post-Golgi transport screen; post-Golgi transport phenotypic cell assay; inhibition, % at 10 µM; 98,000 tested, 0.9% active; AID 739;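 note: yeast cells grown in 1536-well plates; yeast grown about 18 h at 30C before absorbance read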
PostGolgi ctrl = growth of the yeast control strain, post-Golgi counter-screen; 98,000 tested, 5% active; efflux-deficient yeast background strain, growth absorbance A615, 16 h; inhibition, % at 10 µM
An asterisk follows results filed as active. Cut-off read from the data, not from the text of the source, unless noted: active = inhibition above about 30%; inactive = the rest.

How did Cc1ccccc1N1CCN(C(=O)c2ccc(Oc3ccc(C(F)(F)F)cn3)cc2)CC1 do in these assays?
CYP2C19 inh: 19; CYP2C9 act: 0.2; CYP2C9 inh: 76*; CYP2C19 activ: 0.8; PostGolgi yeast: 11; PostGolgi ctrl: 28

What do the screens show for `Cc1ccc(-c2nnc(Nc3ccc4c(c3)nc(C)n4C)c3ccccc23)cc1`?
CYP2C19 inh: 11; CYP2C9 act: 1; CYP2C9 inh: -4; CYP2C19 activ: 0.9; PostGolgi yeast: 9; PostGolgi ctrl: 19

Results for O=c1oc(/C=C/c2ccco2)nc2sc3c(c12)CCC3 ?
CYP2C19 inh: -1; CYP2C9 act: 1; CYP2C9 inh: 3; CYP2C19 activ: 1; PostGolgi yeast: -3; PostGolgi ctrl: -1

Results for CCn1cc(C(=O)N2CCN(c3ccccn3)CC2)c2cc(OC)c(OC)cc2c1=O ?
CYP2C19 inh: 12; CYP2C9 act: 0.4; CYP2C9 inh: 60*; CYP2C19 activ: 0.9; PostGolgi yeast: -1; PostGolgi ctrl: -1

How did O=C(Cc1coc2cc3c(cc12)CCC3)OCc1cc(=O)n2c(n1)sc1ccccc12 do in these assays?
CYP2C19 inh: 3; CYP2C9 act: 0.7; CYP2C9 inh: 28; CYP2C19 activ: 1; PostGolgi yeast: -2; PostGolgi ctrl: 7

How did Cc1ccc(S(=O)(=O)NCCOc2nc(N3CCOCC3)nc(N3CCOCC3)n2)cc1 do in these assays?
CYP2C19 inh: 24; CYP2C9 act: 0.6; CYP2C9 inh: 36; CYP2C19 activ: 0.8; PostGolgi yeast: -2; PostGolgi ctrl: 2

How did COc1ccc(-c2nc(CSCC(=O)NCc3ccc4c(c3)OCO4)c(C)o2)cc1OC do in these assays?
CYP2C19 inh: 65*; CYP2C9 act: 0.5; CYP2C9 inh: 53*; CYP2C19 activ: 0.3; PostGolgi yeast: -2; PostGolgi ctrl: 24

Results for CCOc1ccc(-c2cc(CCCC(=O)NCc3ccco3)no2)cc1 ?
CYP2C19 inh: 2; CYP2C9 act: 0.8; CYP2C9 inh: 19; CYP2C19 activ: 1; PostGolgi yeast: -2; PostGolgi ctrl: 14

How did COc1cccc(NC(=O)CNC(=O)c2ccccc2)c1 do in these assays?
CYP2C19 inh: 50*; CYP2C9 act: 0.5; CYP2C9 inh: 46; CYP2C19 activ: 0.5; PostGolgi yeast: 2; PostGolgi ctrl: -2

How did CC(c1cccnc1)N(CCN(C)C)C(=O)Nc1ccc(Cl)cc1 (configuration not stated) do in these assays?
CYP2C19 inh: 49; CYP2C9 act: 0.7; CYP2C9 inh: 28; CYP2C19 activ: 0.5; PostGolgi yeast: -3; PostGolgi ctrl: 7

Results for COc1ccc(C(=O)Nc2ccc(S(=O)(=O)N3CCCCC3)cc2)cc1OC ?
CYP2C19 inh: -9; CYP2C9 act: 0.8; CYP2C9 inh: 16; CYP2C19 activ: 1.1; PostGolgi yeast: 4; PostGolgi ctrl: 30

Results for O=C(Cc1cc(=O)[nH]c(=O)[nH]1)N1CCC(Cc2ccccc2)CC1 ?
PostGolgi yeast: -1; PostGolgi ctrl: 1

What do the screens show for `CCC1Oc2ccc(C)cc2N(CC(=O)NCCCN2CCN(Cc3ccccc3)CC2)C1=O` (configuration not stated)?
CYP2C19 inh: 10; CYP2C9 act: 0.9; CYP2C9 inh: 8; CYP2C19 activ: 0.9; PostGolgi yeast: -8; PostGolgi ctrl: 27

How did O=C(c1ccc(F)cc1)N1CCN(c2cc(N3CCCCC3)c(F)cc2[N+](=O)[O-])CC1 do in these assays?
CYP2C19 inh: 95*; CYP2C9 act: 0.1; CYP2C9 inh: 86*; CYP2C19 activ: 0.1; PostGolgi yeast: 1; PostGolgi ctrl: 25

What do the screens show for `COCCCNc1nc(-c2ccncc2)nc2ccccc12`?
CYP2C19 inh: 78*; CYP2C9 act: 0.3; CYP2C9 inh: 71*; CYP2C19 activ: 0.2; PostGolgi yeast: 2; PostGolgi ctrl: 12

What do the screens show for `O=C(C1CCCCC1)N1CCN(S(=O)(=O)c2ccc(Br)cc2)CC1`?
CYP2C19 inh: 8; CYP2C9 act: 0.9; CYP2C9 inh: 8; CYP2C19 activ: 0.9; PostGolgi yeast: 1; PostGolgi ctrl: 2

Results for COc1ccc(S(=O)(=O)N(CC(=O)NCC2CCCO2)c2ccc(F)cc2)cc1OC (configuration not stated) ?
CYP2C19 inh: 53*; CYP2C9 act: 0.7; CYP2C9 inh: 28; CYP2C19 activ: 0.5; PostGolgi yeast: -4; PostGolgi ctrl: 9

What do the screens show for `O/N=C1\CCCc2oc3c(c21)CCCC3`?
CYP2C19 inh: -9; CYP2C9 act: 1.1; CYP2C9 inh: -9; CYP2C19 activ: 1.1; PostGolgi yeast: 1; PostGolgi ctrl: 12

How did COc1ccc(C(=O)Nc2cc(C)on2)cc1 do in these assays?
CYP2C19 inh: 5; CYP2C9 act: 0.9; CYP2C9 inh: 8; CYP2C19 activ: 0.9; PostGolgi yeast: 5; PostGolgi ctrl: 2

How did C(=N\n1cnnc1)/c1ccc(N2CCOCC2)cc1 do in these assays?
CYP2C19 inh: 88*; CYP2C9 act: 0.3; CYP2C9 inh: 65*; CYP2C19 activ: 0.1; PostGolgi yeast: 4; PostGolgi ctrl: 28

Results for CCc1ccc(-c2nc(CN3CCC(C(=O)NCc4ccccc4OC)CC3)c(C)o2)cc1 ?
CYP2C19 inh: 21; CYP2C9 act: 1.1; CYP2C9 inh: -10; CYP2C19 activ: 0.8; PostGolgi yeast: 2; PostGolgi ctrl: 10

How did Cc1cc(C#N)c(C)n1-c1cc(C(F)(F)F)ccc1N1CCOCC1 do in these assays?
CYP2C19 inh: 99*; CYP2C9 act: 0.7; CYP2C9 inh: 26; CYP2C19 activ: 0; PostGolgi yeast: 0; PostGolgi ctrl: 24

How did O=C(CCSc1nc(-c2ccc3c(c2)OCO3)cc(C(F)(F)F)n1)NCc1ccco1 do in these assays?
CYP2C19 inh: 69*; CYP2C9 act: 0.3; CYP2C9 inh: 65*; CYP2C19 activ: 0.3; PostGolgi yeast: -1; PostGolgi ctrl: 13

What do the screens show for `CCOc1ccc(OCC)c(S(=O)(=O)N2CCCCC2C)c1` (configuration not stated)?
CYP2C19 inh: 89*; CYP2C9 act: 0.5; CYP2C9 inh: 53*; CYP2C19 activ: 0.1; PostGolgi yeast: -10; PostGolgi ctrl: 19

Results for CCn1c2ccccc2c2cc(NC(=O)CCCN3C(=O)CCC3=O)ccc21 ?
CYP2C19 inh: 49; CYP2C9 act: 1.9; CYP2C9 inh: -89; CYP2C19 activ: 0.5; PostGolgi yeast: 5; PostGolgi ctrl: -8

How did CN(C)S(=O)(=O)c1ccc(C(=O)OCC(=O)c2ccc(OC(F)F)cc2OC(F)F)cc1 do in these assays?
CYP2C19 inh: 86*; CYP2C9 act: 0.5; CYP2C9 inh: 48; CYP2C19 activ: 0.1; PostGolgi yeast: -3; PostGolgi ctrl: 6

What do the screens show for `NC(=O)CSc1nc2sc3c(c2c2ncnn12)CCCC3`?
CYP2C19 inh: 16; CYP2C9 act: 0.8; CYP2C9 inh: 18; CYP2C19 activ: 0.8; PostGolgi yeast: 2; PostGolgi ctrl: 0

Results for COc1cccc(C(=O)c2sc(NC(C)C)nc2N)c1 ?
PostGolgi yeast: -3; PostGolgi ctrl: 21
